# Several values for one entry are separate records, joined by “and”; a condition that tells them apart may be missing. Equal values may be shown once.
# Assays:
# Experiment in all cases: thermal shift delta Tm vs DMSO control; higher = stronger stabilization (binding)
# Conditions in all cases: 12.5 µM; protein concentration 2 µM
# LOC_OS01G57100-cb003 = tested on: LOC_OS01G57100-cb003
# Procedure, shortened: (§1)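 Purified, E. coli-expressed rice kinase domain constructs were tested by differential scanning fluorimetry in 96-well plates: 19.5 μl of 2 μM kinase in 100 mM potassium phosphate pH 7.5, 150 mM NaCl, 10% glycerol, 5 × SYPRO Orange, plus compound in DMSO. Fluorescence was read from 25°C to 95°C at 0.05°C/s. Melting temperatures came from Boltzmann fits, and the shift is the triplicate mean relative to protein with DMSO alone.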
# LOC_OS01G60330-cb001 = tested on: LOC_OS01G60330-cb001
# Procedure, shortened: as §1
# LOC_OS01G60700-cb002 = tested on: LOC_OS01G60700-cb002
# Procedure, shortened: as §1
# LOC_OS01G63280-cb003 = tested on: LOC_OS01G63280-cb003
# Procedure, shortened: as §1
# LOC_OS01G67340-cb003 = tested on: LOC_OS01G67340-cb003
# Procedure, shortened: as §1
# LOC_OS01G70970-cb002 = tested on: LOC_OS01G70970-cb002
# Procedure, shortened: as §1
# LOC_OS02G07810-cb001 = tested on: LOC_OS02G07810-cb001
# Procedure, shortened: as §1
# LOC_OS02G08530-cb003 = tested on: LOC_OS02G08530-cb003
# Procedure, shortened: as §1
# LOC_OS02G14120-cb001 = tested on: LOC_OS02G14120-cb001
# Procedure, shortened: as §1
# LOC_OS02G17970-cb001 = tested on: LOC_OS02G17970-cb001
# Procedure, shortened: as §1
# LOC_OS02G45750-cb003 = tested on: LOC_OS02G45750-cb003
# Procedure, shortened: as §1
# LOC_OS02G54510-cb004 = tested on: LOC_OS02G54510-cb004
# Procedure, shortened: as §1
# LOC_OS03G04050-cb001 = tested on: LOC_OS03G04050-cb001
# Procedure, shortened: as §1
# LOC_OS03G12390-cb001 = tested on: LOC_OS03G12390-cb001
# Procedure, shortened: as §1
# LOC_OS03G27990-cb004 = tested on: LOC_OS03G27990-cb004
# Procedure, shortened: as §1
# LOC_OS03G50450-cb001 = tested on: LOC_OS03G50450-cb001
# Procedure, shortened: as §1
# LOC_OS03G50810-cb003 = tested on: LOC_OS03G50810-cb003
# Procedure, shortened: as §1
# LOC_OS04G35114-cb001 = tested on: LOC_OS04G35114-cb001
# Procedure, shortened: as §1
# LOC_OS04G38480-cb003 = tested on: T1, LOC_OS04G38480-cb003
# T1 sequence (whole entry): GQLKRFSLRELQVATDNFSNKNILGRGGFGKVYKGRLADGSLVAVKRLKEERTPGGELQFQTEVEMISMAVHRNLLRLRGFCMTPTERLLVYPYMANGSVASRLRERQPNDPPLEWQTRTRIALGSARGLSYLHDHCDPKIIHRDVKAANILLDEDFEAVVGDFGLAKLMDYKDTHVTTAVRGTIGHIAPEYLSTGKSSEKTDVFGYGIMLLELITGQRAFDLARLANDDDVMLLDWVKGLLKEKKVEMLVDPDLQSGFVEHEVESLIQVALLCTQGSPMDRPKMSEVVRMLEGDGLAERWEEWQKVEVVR
# Procedure, shortened: as §1
# LOC_OS04G41100-cb001 = tested on: T2, LOC_OS04G41100-cb001
# T2 sequence (whole entry): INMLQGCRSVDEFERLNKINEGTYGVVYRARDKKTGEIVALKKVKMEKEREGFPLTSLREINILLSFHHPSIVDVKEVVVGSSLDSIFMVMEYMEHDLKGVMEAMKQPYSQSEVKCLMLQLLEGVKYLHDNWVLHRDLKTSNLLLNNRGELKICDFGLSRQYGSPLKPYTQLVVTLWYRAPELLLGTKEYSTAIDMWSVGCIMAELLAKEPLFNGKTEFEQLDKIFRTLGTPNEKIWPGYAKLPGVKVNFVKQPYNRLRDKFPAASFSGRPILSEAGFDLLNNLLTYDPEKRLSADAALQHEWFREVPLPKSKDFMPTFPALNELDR
# Procedure, shortened: as §1
SMILES,thermal shift delta Tm (LOC_OS01G57100-cb003),thermal shift delta Tm (LOC_OS01G60330-cb001),thermal shift delta Tm (LOC_OS01G60700-cb002),thermal shift delta Tm (LOC_OS01G63280-cb003),thermal shift delta Tm (LOC_OS01G67340-cb003),thermal shift delta Tm (LOC_OS01G70970-cb002),thermal shift delta Tm (LOC_OS02G07810-cb001),thermal shift delta Tm (LOC_OS02G08530-cb003),thermal shift delta Tm (LOC_OS02G14120-cb001),thermal shift delta Tm (LOC_OS02G17970-cb001),thermal shift delta Tm (LOC_OS02G45750-cb003),thermal shift delta Tm (LOC_OS02G54510-cb004),thermal shift delta Tm (LOC_OS03G04050-cb001),thermal shift delta Tm (LOC_OS03G12390-cb001),thermal shift delta Tm (LOC_OS03G27990-cb004),thermal shift delta Tm (LOC_OS03G50450-cb001),thermal shift delta Tm (LOC_OS03G50810-cb003),thermal shift delta Tm (LOC_OS04G35114-cb001),thermal shift delta Tm (LOC_OS04G38480-cb003),thermal shift delta Tm (LOC_OS04G41100-cb001)
COc1ccc(Cl)c(Nc2nc3ccccc3nc2NS(=O)(=O)c2cccc(NC(=O)C(C)(C)N)c2)c1 [Pilaralisib (XL147)],0.77 °C,3.02 °C,0.4 °C,2.27 °C,2 °C,1.26 °C,1.84 °C,0.06 °C,-0.43 °C,1.12 °C,1.06 °C,-0.18 °C,0.85 °C,2.37 °C,1.12 °C,1.09 °C,1.54 °C,2.89 °C,2.92 °C,1.52 °C
O=C(O)c1ccc2c3c1cccc3c(=O)n1c3ccccc3nc21,1.73 °C,3.73 °C,1 °C,0.76 °C,1 °C,0.87 °C,0.5 °C,0.93 °C,3.53 °C,0.44 °C,3.28 °C,0.56 °C,0.18 °C,2.82 °C,0.62 °C,0.23 °C,0.91 °C,2.73 °C,2.31 °C,1.19 °C
"CCCS(=O)(=O)Nc1ccc(F)c(C(=O)c2c[nH]c3ncc(-c4ccc(Cl)cc4)cc23)c1F [Vemurafenib (PLX4032, RG7204)]",3.36 °C,10.2 °C,0.62 °C,14.8 °C,3.46 °C,3.78 °C,2.03 °C,1.07 °C,4.6 °C,1.48 °C,9.27 °C,1.86 °C,0.64 °C,4.44 °C,0.69 °C,1.54 °C,2.6 °C,4.48 °C,4.49 °C,0.68 °C
Oc1c2ccccc2c2c3c(cccc13)N=N2,1.83 °C,9.76 °C,1.18 °C,2.18 °C,6.47 °C,6.02 °C,1.65 °C,3.38 °C,5.57 °C,0.82 °C,8.26 °C,0.51 °C,0.73 °C,5.6 °C,3.39 °C,2.66 °C,2.79 °C,6.42 °C,2.04 °C,1.69 °C
Cc1nc(NC(=O)N2CCC[C@H]2C(N)=O)sc1-c1ccnc(C(C)(C)C(F)(F)F)c1 [Alpelisib (BYL719)],0.37 °C,0.43 °C,1.65 °C,0.27 °C,0.12 °C,0.36 °C,0.62 °C,-0.09 °C,2.13 °C,1.03 °C,-0.52 °C,0.02 °C,0.28 °C,0.2 °C,0.55 °C,0.38 °C,0.21 °C,1.56 °C,0.94 °C,0.49 °C
CN1CCN(c2ccc3nc(-c4c(N)c5c(F)cccc5[nH]c4=O)[nH]c3c2)CC1 [Dovitinib (TKI-258) Dilactic Acid],1.5 °C,13.5 °C,1.33 °C,1.22 °C,6.31 °C,7.56 °C,1.75 °C,4.53 °C,6.88 °C,0.5 °C,16.3 °C,1.95 °C,0.96 °C,4.57 °C,8.19 °C,5.49 °C,1.54 °C,9.41 °C,1.48 °C,0.82 °C
COc1ccc(Cl)cc1NC(=O)Nc1cc(C)nc2ccccc12,1.28 °C,1.01 °C,0.92 °C,0.87 °C,0.83 °C,0.66 °C,1.12 °C,0.89 °C,0.14 °C,0.65 °C,0.37 °C,0.12 °C,0.38 °C,0.21 °C,0.52 °C,0.68 °C,0.32 °C,0.93 °C,0.32 °C,0.36 °C
CC(C)n1nc(-c2ccc3oc(N)nc3c2)c2c(N)ncnc21,0.15 °C,0.88 °C,0.9 °C,0.99 °C,0.39 °C,0.54 °C,0.31 °C,1.77 °C,1.77 °C,1.04 °C,6.62 °C,0.93 °C,0.38 °C,0.67 °C,1.24 °C,0.47 °C,0.61 °C,5.42 °C,0.87 °C,0.38 °C
C[C@@H]1CCN(C(=O)CC#N)C[C@@H]1N(C)c1ncnc2[nH]ccc12,1.55 °C and 1.07 °C,0.87 °C and 1.25 °C,0.98 °C and 1.64 °C,0.28 °C and 0.78 °C,0.15 °C and 0.3 °C,0.37 °C and 0.59 °C,0.22 °C and 0.98 °C,0.94 °C and 0.96 °C,0.97 °C and 0.47 °C,0 °C and 1.09 °C,0.35 °C and 0.85 °C,0.3 °C and 0.25 °C,0.21 °C and 0.74 °C,0.19 °C and 0.26 °C,0.12 °C and 0.5 °C,0.32 °C and 0.68 °C,0.11 °C and 0.63 °C,0.38 °C and 0.48 °C,0.3 °C and 0.6 °C,-0.01 °C and 0.47 °C
O=C(Nc1nccs1)C(c1cc(F)ccc1O)N1Cc2ccccc2C1=O (stereo not given),0.29 °C,1.19 °C,0.64 °C,-0.09 °C,1.06 °C,0.42 °C,0.12 °C,0.39 °C,0.47 °C,0.37 °C,0.19 °C,0.2 °C,-0.02 °C,-0.36 °C,0.06 °C,-0.38 °C,0.01 °C,0.12 °C,0.41 °C,0.1 °C
CC(C)CC(=O)Nc1n[nH]c2c1CN(C(=O)C1CCN(C)CC1)C2(C)C,1.01 °C,1.35 °C,0.94 °C,0.65 °C,0.25 °C,0.19 °C,1.09 °C,0.95 °C,0.04 °C,1.36 °C,0.62 °C,0.36 °C,0.36 °C,0.64 °C,0.15 °C,0.29 °C,1.12 °C,0.47 °C,0.59 °C,3.27 °C
CO[C@@H](C(=O)N1Cc2[nH]nc(NC(=O)c3ccc(N4CCN(C)CC4)cc3)c2C1)c1ccccc1,0.28 °C,1.12 °C,0.4 °C,0.57 °C,-0.26 °C,1.38 °C,0.65 °C,0.25 °C,9.66 °C,0.37 °C,6.97 °C,0.95 °C,0.25 °C,4.21 °C,0.41 °C,-0.04 °C,3.61 °C,4.16 °C,2.5 °C,1.51 °C
